PLK1 PBD block: blocks phosphopeptide binding to human PLK1 polo-box domain. P53350. Plk1 PBD binding of FITC phosphopeptide, fluorescence polarization. Potency, µM, inactives show max response, negative = inhibition, usual class: inhibitors. 2.8% of 360,000 active. AID 720504; note: potency is the fitted concentration of half-maximal effect; series mostly up to about 57 µM; % is set by controls: 0 for no effect and ±100 for the full control effect; nearly all actives have a fitted effect of over 65% in size
Tb PFK block: inhibitors of T. brucei phosphofructokinase; Potency, µM (series often up to 57.5 µM), without a hit: at the highest dose activity, negative = inhibition, actives largely listed as inhibitors; AID 485367; 0.17% of 330,000 active; O15648; T. brucei PFK, ADP-Glo luminescence;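 note: potency is the fitted concentration of half-maximal effect; 0% = uninhibited 1x PFK enzyme wells and -100% = no-enzyme wells; nearly all actives have a fitted effect of over 60% in size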
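1.25 nM PFK with 0.5 mM F6P and 0.1 mM ATP in 0.1 M TEA pH 8.0, 5 mM MgCl2, incubated 45 min at room temperature; ADP measured by ADP-Glo luminescence; compounds titrated up to 57 uM.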
Pin1 inhibitor: inhibitors of human Pin1; Q13526; Pin1 FP peptide displacement, HiFluor488, 10 min; Potency, µM (highest dose often 115 µM), without a hit: at the top dose activity, negative = inhibition, most hits filed as inhibitors; 0.009% of 390,000 active; AID 504891; active = well fitted inhibition curve with a large enough effect in the polarisation, with a control signal flat, not every such curve was filed as active; inconclusive = small, poorly fitted or top-dose-only effect, or effect the other way, or a change in a side signal; inactive = no such curve, though single readings can be large or run the other way; the % refers to the polarisation; note: potency is the fitted concentration of half-maximal effect; % is set by controls: 0 for no effect and ±100 for the full control effect
Target sequence (Q13526 whole entry, looked up): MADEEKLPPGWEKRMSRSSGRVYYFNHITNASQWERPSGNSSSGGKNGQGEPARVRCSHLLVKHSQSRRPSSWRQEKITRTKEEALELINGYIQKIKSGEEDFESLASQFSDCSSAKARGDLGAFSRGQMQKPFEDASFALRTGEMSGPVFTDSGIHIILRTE
S-ASM inh: inhibitors of human secretory acid sphingomyelinase. AID 504937. placental ASM, HMU-PC fluorogenic substrate, 60 min. 0.006% of 340,000 active. Potency, µM (titrated, usually from 57.5 µM), for the others: top-dose activity change, negative = inhibition, most hits filed as inhibitors. P17405; note: potency is the fitted concentration of half-maximal effect
Target sequence (P17405 47-631 limits assumed): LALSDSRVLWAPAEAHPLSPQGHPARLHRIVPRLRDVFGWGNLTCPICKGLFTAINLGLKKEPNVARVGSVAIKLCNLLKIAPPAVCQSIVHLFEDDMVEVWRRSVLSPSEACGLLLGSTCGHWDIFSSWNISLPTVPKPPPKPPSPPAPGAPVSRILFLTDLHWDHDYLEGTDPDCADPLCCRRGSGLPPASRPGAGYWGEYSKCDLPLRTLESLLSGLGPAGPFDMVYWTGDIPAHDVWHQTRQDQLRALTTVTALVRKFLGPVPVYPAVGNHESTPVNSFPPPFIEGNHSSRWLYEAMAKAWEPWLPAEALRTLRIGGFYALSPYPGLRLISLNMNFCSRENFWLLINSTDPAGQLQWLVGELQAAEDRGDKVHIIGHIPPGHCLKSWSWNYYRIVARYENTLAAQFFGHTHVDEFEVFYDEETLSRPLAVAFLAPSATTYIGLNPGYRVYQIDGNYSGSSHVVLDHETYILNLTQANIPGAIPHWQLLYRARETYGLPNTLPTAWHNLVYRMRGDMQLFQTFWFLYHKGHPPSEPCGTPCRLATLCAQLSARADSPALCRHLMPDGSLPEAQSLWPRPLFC
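Steps: dispense placental human ASM, pin compound, wait 10 min at room temperature, add HMU-PC0 substrate at 9 uM final, incubate 60 min at 37 °C, add stop solution raising pH to 10, read fluorescence.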
TDP1 inh: blocks human tyrosyl-DNA phosphodiesterase 1 | recombinant TDP1, AlphaScreen DNA substrate cleavage | Potency, µM (doses to about 130 µM), without a hit: at the top dose activity change, negative = inhibition, actives largely listed as inhibitors | 0.28% of 350,000 active; note: potency is the fitted concentration of half-maximal effect; % is set by controls: 0 for no effect and ±100 for the full control effect; nearly all actives have a fitted effect of over 40% in size
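Steps: enzyme plus compound, 15 min RT; add biotin/phosphotyrosine-FITC oligonucleotide (15 nM final), react 5 min; add donor/acceptor beads (10 ug/ml final), 10 min; read AlphaScreen. Tdp1 at 1 nM final.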
VDR inhibitor: inhibitors of human vitamin D receptor; P11473; VDR-SRC2-3 peptide fluorescence polarization, 2 h; Potency, µM, without a hit: max response, negative = inhibition, actives largely listed as inhibitors; 0.93% of 400,000 active; AID 504847; note: potency is the fitted concentration of half-maximal effect; % is set by controls: 0 for no effect and ±100 for the full control effect
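Two reagent solutions held at 4 deg C in the dark were dispensed, compounds pinned at 23 nl, and the mixture incubated 2 h at room temperature. Read-out: fluorescence polarization of VDR–SRC2-3 peptide binding.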
USP1-UAF1 confirm: blocks human USP1/UAF1 cleavage of Ub-Rhodamine | shares compounds with VDR inhibitor | Ub-Rhodamine cleavage, fluorescence kinetic read | Potency, µM (top dose mostly 56.8 µM), without a hit: at the top dose activity change, negative = inhibition, usual class: inhibitors | 50% of 50 active | AID 540327
VDR confirm: inhibits human vitamin D receptor, primary hit validation; shares compounds with VDR inhibitor; 89% of 840 active; Potency, µM, actives largely listed as inhibitors; VDR-coactivator inhibition assay, qHTS confirmation; note: potency is the fitted concentration of half-maximal effect
VDR FP fluor: blocks human VDR-coactivator binding in fluorescein assay. shares compounds with VDR inhibitor. VDR-coactivator binding, fluorescein fluorescence polarization. Potency, µM (highest dose often 57.1 µM), without a hit: top-dose activity change, negative = inhibition, actives largely listed as inhibitors. 48% of 840 active; note: potency is the fitted concentration of half-maximal effect
VDR bla: confirmation of human vitamin D receptor inhibitors in reporter cells; VDR beta-lactamase reporter cells, FRET ratio; cells co-treated with VDR agonist LG190178; shares compounds with VDR inhibitor; AID 602202; 23% of 840 active; Potency, µM (series often up to 46.1 µM), for inactives: at the top dose activity change, negative = inhibition, most hits filed as inhibitors; note: potency is the fitted concentration of half-maximal effect; % is set by controls: 0 for no effect and ±100 for the full control effect
VDR cytotox: counter-screen for vitamin D receptor inhibitors: cytotoxicity | shares compounds with VDR inhibitor | cytotoxicity counter-screen, cell viability, qHTS | Potency, µM (titrated, usually from 48.3 µM), for inactives: top-dose activity change, negative = cytotoxicity, most hits filed as cytotoxic | 18% of 840 active;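 note: potency is the fitted concentration of half-maximal effect; plate controls were DMSO for no effect and high-concentration cycloheximide for full effect; nearly all actives have a fitted effect of over 75% in size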
* = called active by the depositor; i = inactive; ? = inconclusive; . = no result given; [ ] = dose if it differs, or a comment. The list is not random: actives were taken first. Their share in the collection is about 3.1%. Unless noted, calls come from the whole dose curve; as a rule, active = well fitted curve in the direction sought with a large enough effect; inconclusive = small, poorly fitted or top-dose-only effect, or another doubt; inactive = no such curve, though single readings can be large; an effect the other way counts as inactive or inconclusive.

SMILES	PLK1 PBD block	Tb PFK block	Pin1 inhibitor	S-ASM inh	TDP1 inh	VDR inhibitor	VDR confirm	VDR FP fluor	VDR bla	VDR cytotox	others
CCOc1cc(C(=S)N2CCOCC2)ccc1OS(=O)(=O)c1ccccc1	-5.2%	1.1%	0.0%	-1.6%	4.7%	-5.1%	.	.	.	.
CSCC[C@H](N)C(=O)N[C@@H](CCCN=C(N)N)C(=O)N[C@@H](Cc1ccccc1)C(=O)N[C@@H](Cc1ccccc1)C(=O)N[C@H](C(=O)O)C(C)C	.	.	.	.	5.6%	-3.8%	.	.	.	.
COc1ccc(C2Nc3ccccc3C(=O)N2Cc2ccccc2)cc1OCc1ccc(NC(C)=O)cc1 (stereo not drawn)	.	.	24.0%	.	2.8%	.	.	.	.	.
CCn1c(CSc2nnc(-c3ccncc3)n2CCOC)nc2cc(C(=O)O)ccc21	-7.3%	6.5%	-6.6%	1.0%	1.8%	12.6µM*	21.2*	21.9%	4.5%	18.9%
COC(=O)CCC(=O)OC1(C)C(=O)C2=CN(C(CO)CO)C(c3ccc(OC)cc3)=CC2=C(Br)C1=O (stereo not drawn)	.	-1.0%	.	.	5.4%[21 µM]	.	.	.	.	.
O=C1C(Cl)=C(N2CCOCC2)C(=O)N1c1cccc(C(F)(F)F)c1	?	-0.2%	-5.4%	-0.5%	1.7%	35.5µM*	29.9*	28.2µM*	7.3%	-4.0%
CNC(=O)c1nnsc1S(=O)c1ccc(Cl)cc1 (stereo not drawn)	0.947µM*	-17.1%	-0.6%	-1.3%	0.0%	5.62µM*	3.77*	4.47µM*	16.4µM*	?
Cc1ccc(S(=O)(=O)Nc2nsc(N)n2)cc1	-6.2%	-1.5%	-10.5%	0.3%	7.7%	7.08µM*	5.32*	?	27.0%	-9.9%
Cc1ccccc1CS(=O)(=O)c1nnc([C@H](CC(C)C)NC(=O)OC(C)(C)C)o1	8.91µM*	0.0%	1.8%	-0.7%	1.0%	20µM*	10.6*	7.08µM*	?	?
CCCNC(=O)c1nnsc1S(=O)c1ccc(Cl)cc1 (stereo not drawn)	0.752µM*	-26.5%	-0.1%	-2.9%	0.0%	?	0.891*	1µM*	13µM*	21.2µM*
Cc1cccc(CCNC(=O)c2ccc3c(c2)nc2n3CCCCC2)c1	.	.	-2.0%	.	5.4%	8.8%	.	.	.	.
CCCOC(=O)c1c(NC(=O)C2CCCO2)sc(C(=O)OC)c1C (stereo not drawn)	9.47µM*	?	-4.8%	0.1%	5.3%	79.4µM*	23.8*	?	-5.4%	13.2%
COc1ccccc1NC(=O)C(OC(=O)CNC(=O)c1ccccc1)c1ccccc1 (stereo not drawn)	.	.	4.7%	.	-0.5%	.	.	.	.	.
Cc1ccc(S(=O)(=O)Oc2ccc(N=Nc3ccc(-c4ccc(N=Nc5c(O)ccc6cc(S(=O)(=O)O)cc(S(=O)(=O)O)c56)c(C)c4)cc3C)cc2)cc1	.	.	.	.	25.1%	.	.	.	.	.
CC1(C)Cc2ccccc2C2=NNC(=O)C2=N1	-21.3%	3.7%	3.8%	-2.4%	0.0%	11.2µM*	?	?	-13.9%	?
Cc1nc2cnccc2n1C	-6.5%	1.4%	6.4%	-2.0%	0.0%	1.8%	.	.	.	.
CC(C)(C)c1nnc(NS(=O)(=O)c2ccc([N+](=O)[O-])cc2)s1	23.8µM*	-1.6%	1.4%	8.2%	.	?	22.4*	25.1µM*	-10.1%	23.7%
O=C1C(=O)c2ccc(-c3ccccc3)cc2-c2ccccc21	-19.0%	-6.2%	-11.5%	-6.0%	1.6%[56.1 µM]	3.55µM*	0.67*	?	3.26µM*	2.51µM*
O=c1cc(NCCO)c2ccccc2o1	0.8%	5.4%	2.5%	0.3%	2.5%	-1.7%	.	.	.	.
CCS(=O)(=O)c1ncc(Cl)c(C(=O)Nc2ccc(S(=O)(=O)N3CCC(C)CC3)cc2)n1	?	-16.0%	45.5%	2.4%	10.2%	14.1µM*	5.32*	3.55µM*	8.2µM*	3.66µM*
CCOc1ccccc1C1N=C(c2ccc(OC)cc2)CC(c2ccccc2O)N1 (stereo not drawn)	-18.4%	-4.9%	17.0%	-3.2%	2.3%	?	?	?	?	2.5%
COc1ccc([C@]23Cc4cc(C#N)ccc4C(O2)c2c(c4ccc(OC)cc4oc2=O)O3)cc1	.	-0.2%[11.5 µM]	.	.	.	.	.	.	.	.
CCOc1cc(/C=C2\C(=O)N(c3nc(-c4ccc(Br)cc4)cs3)N=C2c2ccccc2)ccc1O	?	0.8%	.	-3.9%	11.3%	-15.2%	.	.	.	.
C=CCn1c(SCc2nc3sc(C(=O)O)c(C)c3c(=O)[nH]2)nnc1-c1ccccc1	-23.6%	-0.1%	-1.3%	8.5%	.	-15.5%	.	.	.	.
Cc1ncc(C(O)c2ccc(N(C)C)cc2)n1Cc1ccccc1 (stereo not drawn)	-8.1%	.	.	.	.	.	.	.	.	.
SMILES	PLK1 PBD block	Tb PFK block	Pin1 inhibitor	S-ASM inh	TDP1 inh	VDR inhibitor	VDR confirm	VDR FP fluor	VDR bla	VDR cytotox	others
Cc1sc2ccccc2[n+]1CCc1ccccc1	.	.	.	.	.	.	11.2*	7.94µM*	13.9%	3.8%
Cc1cccc(-n2c(=O)c3c(c4cc(C)ccc4n3C)n(CC(=O)NCCC3=CCCCC3)c2=O)c1	.	.	1.8%	.	2.8%	3.9%	.	.	.	.
O=C1CCc2cc(S(=O)(=O)NCc3ccccc3)ccc2N1	.	.	4.6%	.	0.7%	.	.	.	.	.
CN(Cc1ccccc1)C(=O)c1ccco1	-4.1%	9.7%	-0.4%	1.4%	0.0%	19.1%	.	.	.	.
CN1CCN(C2=C(Cl)C(=O)N(c3cccc(Cl)c3)C2=O)CC1	-23.0%	-1.4%	-15.5%	2.8%	8.4%	-8.5%	.	.	.	.
CCc1ccc(-n2nc3cc(C)c(N)cc3n2)cc1	?	3.0%	2.5%	i	1.7%	?	7.08*	12.6µM*	1.4%	3.7%
O=[N+]([O-])c1ccc(S(=O)(=O)c2cccc(C(F)(F)F)c2)nc1	2.67µM*	.	-6.4%	4.6%	.	28.2µM*	6.7*	?	16.4µM*	?
Oc1ccc(C(=S)N2CCN(c3cccc(Cl)c3)CC2)cc1	8.44µM*	-12.6%	-12.9%	-5.0%	5.5%	?	?	?	-23.2%	3.7%
COc1cc2c(cc1OC)-c1cc3nc4ccccc4nc3n1C(C)(C)C2	.	.	.	.	13.1%	7.08µM*	20*	?	?	-8.2%	USP1-UAF1 confirm=46.9µM*
